Measurements reported in ChEMBL document CHEMBL4513216, “Probing the Open Global Health Chemical Diversity Library for Multistage-Active Starting Points for Next-Generation Antimalarials” (ACS Infect Dis, 2020).
About 8,600 (12%) of roughly 69,000 compounds showed an effect of 50% or more. This excerpt belongs to a sample that is enriched for strong results.

Test system: Plasmodium berghei
Assay: Screen against P. berghei liver stage (PbLuc), transformed with Luciferase, at 10uM
Type: functional, HepG2
Conditions: tested at 10 uM

Row | SMILES | INHIBITION
1 | CCc1nc(-c2cncnc2C2CCNC2)no1 (stereo not given) | 3.6%
2 | COc1ccccc1C(C)N1CCN(S(=O)(=O)N(C)C)CC1 (stereo not given) | 14.7%
3 | O=C(CCN1CCCC1)N1CC[C@@H](c2ccc3ccccc3c2)[C@H](O)C1 | 52.2%
4 | CNC(=O)N1C[C@H]2N(c3ncccn3)CCC[C@@]2(C(=O)NCC2CC2)C1 | 17.7%
5 | CCc1cccc2c(CC(=O)N(C)CCN(C)C)c(C)[nH]c12 | 47.9%
6 | c1ccc(-c2nn3c(CN4CCOCC4)nnc3s2)nc1 | 25.9%
7 | CCn1nc(C)c(-c2cncn2Cc2ccccc2CN(C)C)c1C | 34.1%
8 | Cc1cc(N2CCCC(O)(CN(C)C(=O)CCN)C2)c2cnccc2n1 (stereo not given) | -6.88%
9 | C[C@@H]1CN(C2Cc3ccccc3C2)CC[C@@]1(O)C1CCOCC1 | 10.2%
10 | CCN(C(=O)c1cccc2c1OCO2)c1ccccc1 | 55.9%
11 | N#Cc1cccnc1N1CCC(C2CCCCCN2C(=O)C2CC2)CC1 (stereo not given) | -1.3%
12 | CC(=O)NCCC1CCN(c2nc(C(C)(C)C)nc3c2cnn3C)CC1 | 64.9%
13 | CS(=O)(=O)NCC1CCCN(C(=O)c2ccc(Cl)o2)C1 (stereo not given) | 15%
14 | Cc1nn(C)c(C)c1-c1cncc(C2CCN(S(C)(=O)=O)CC2)n1 | 34.7%
15 | Cc1ncsc1CCN(C)Cc1ccc(CO)o1 | 57.6%
16 | CCC(C)NC(=O)c1ccc(NC(=O)CCCn2cncn2)c(C)c1 (stereo not given) | 5.64%
17 | Fc1cccc(CN2CCC(c3noc(-c4ccncc4)n3)CC2)c1F | 28.5%
18 | CCOCC(=O)Nc1ccc(-n2ccc(C(N)=O)n2)cc1 | 10.8%
19 | CC(C)N1CCC(C(=O)N2CCC(C(O)c3nccn3C)CC2)CC1 (stereo not given) | 9.41%
20 | Cn1nnc(NCc2ccc(-c3ccc(Cl)cc3)o2)n1 | 49.7%
21 | CC(C)n1c2ccccc2c2c1cc(C(=O)NCCO)n2C(=O)N(C)C | 55.7%
22 | CSC1(CNC(=O)N(C)Cc2ccc(Cl)s2)CCOCC1 | 19.1%
23 | COc1ccc(F)cc1C(=O)C1CCCN(Cc2ccc(C)s2)C1 (stereo not given) | 43.9%
24 | CN1CCN(C(=O)[C@H]2CC[C@@H]3[C@@H](CCN3Cc3ccsc3)O2)CC1 | 52%
25 | Cn1cc(-c2cc(-c3cnn(C)c3)n(CC(=O)NC3CC3)n2)cn1 | 44.3%
26 | O=C(Cc1csc(-c2ccoc2)n1)NCCCN1CCCCC1 | -55.1%
27 | C=c1ncsc1=C1NN=C(C2CCCN2C(=O)CCn2cccn2)O1 (stereo not given) | 16.575%

Row | SMILES | INHIBITION
28 | O=C(Nc1ccccn1)c1cncc(C2CCNCC2)n1 | -35.5%
29 | CC(C)CN1CCC2(C1)CN(c1ncccn1)C2 | 5.12%
30 | Cc1csc(NC(=O)CN2CCCC(Cn3nc(C)nc3C)C2)n1 (stereo not given) | 0.4%
31 | Fc1ccc(-c2n[nH]cc2CNCCn2cccn2)cc1 | 77.6%
32 | CCc1nc(C2CCCN2C(=O)c2ccc(N(C)C)nn2)no1 (stereo not given) | 24.295%
33 | CCOC(=O)Cn1c(=O)c(OCC)nc2cnccc21 | 42.6%
34 | Cc1nc(C(C)C)ncc1C(=O)N1CCCC(N2CCCC2)C1 (stereo not given) | 26.8%
35 | CC(=O)N1CCC(NC(=O)CN2CCCc3c(C)ccc(F)c32)CC1 | -7.13%
36 | Cc1cc(C2CCCN2C(=O)c2csc(-c3cnn(C)c3)n2)on1 (stereo not given) | -1.445%
37 | COCc1noc(-c2ccc(N3CCCCC3CO)nc2)n1 (stereo not given) | 90.1%
38 | O=C(Nc1cccnc1)C1Cc2nc(-c3ccsc3)sc2N1CC1CC1 (stereo not given) | 60.9%
39 | CCN(C)S(=O)(=O)NCC(C)(O)c1ccsc1 (stereo not given) | 31.7%
40 | OCC(CO)Nc1nc(C(F)F)nc2ccccc12 | 51.9%
41 | Cc1cc2c(=O)n3c(nc2s1)CCN(Cc1cnn(C)c1C)CC3 | 24.5%
42 | O=C(c1cccs1)N1CCN(CC2CC2)c2ncccc2C1 | -22.5%
43 | COc1ccc2c(c1)OCC(C(=O)NCc1nc3c(s1)CCCC3)C2 (stereo not given) | -23.3%
44 | CNC(=O)C1CCN(CC(=O)Nc2cc(C(C)C)no2)CC1 | 53%
45 | CCOc1ccccc1-n1c(C2CCC2)n[nH]c1=O | -27.5%
46 | c1cc(C2CCCN2CC2CCCCC2)n[nH]1 (stereo not given) | -12.3%
47 | CC(C)CCN(C)C(=O)c1nc(S(C)(=O)=O)n2ccccc12 | 46.5%
48 | Cn1cccc1C(=O)N1CC[C@@H]2[C@@H]1CC(=O)N2CCN1CCOCC1 | 1.9%
49 | Cc1cc(-c2nn(C)c(Cl)c2CN2CCC3(CC2)[C@H](O)C[C@@H]3O)no1 | 50.3%
50 | Cc1nc(C)n(CC2CCCN(CCc3ccccn3)C2)n1 (stereo not given) | 53.8%
51 | COc1ccccc1C1CCCN1CC(=O)N1CCC(C(N)=O)CC1 (stereo not given) | 34%
52 | COc1ccc(C(=O)N2CCOCC(CO)C2)cc1N1CCOCC1 (stereo not given) | 49.9%
53 | NCc1ccc(Oc2cccc(Cl)c2Cl)nc1 | 28.7%
54 | O=C(CCNS(=O)(=O)c1ccccc1)N1CCOC(c2ccccc2)C1 (stereo not given) | -74.1%

Row | SMILES | INHIBITION
55 | O=C1NC2(CCN(CC(=O)N3CCOCC3)CC2)Nc2ccc(Br)cc21 | 23.89%
56 | CC(C)c1nc(CN(C)C(=O)CNS(=O)(=O)c2cccs2)cs1 | 26.6%
57 | COc1ccc(C)cc1CNCc1ccc(-n2nc(C)cc2C)nc1 | 18.6%
58 | CCC(C)Oc1ccccc1Cn1cc2[nH]cccc-2c1=O (stereo not given) | 41.5%
59 | O=C(NCC(O)c1ccc(F)cc1F)c1ccccc1F (stereo not given) | -57.9%
60 | COc1c(C2CCCN2C(=O)c2ccc(N(C)C)nn2)c(C)nn1C (stereo not given) | -57.4%
61 | COCCCN(Cc1ccccc1Cl)C1CCS(=O)(=O)C1 (stereo not given) | 33.4%
62 | CCn1c(C)cc(C(=O)N2CCc3nnc(N)cc3C2)c1C | 68.8%
63 | CCOC(=O)c1sc2ccsc2c1CNC(=O)C(C)(C)C#N | 20.6%
64 | CCn1nc(NC(=O)Cn2ccc(C(C)=O)n2)c2ccccc21 | 7.38%
65 | O=C(CCc1nc(-c2ccccc2)no1)N[C@H]1COC[C@@H]1N1CCCC1 | -12.1%
66 | Cc1nc(C2CCN(C(=O)c3cnc(N(C)C)nc3)CC2)c2sccn12 | -4.82%
67 | Cc1ccc(CNC(=O)CNCC2CCN(CCO)CC2)s1 | 10.6%
68 | COc1cc(N2C[C@@H]3COC[C@]3(COCc3ccccn3)C2)ncn1 | 68.4%
69 | C[C@@H]1CN(c2ccc(Cl)cn2)C[C@@]1(O)C1CC1 | 25.145%
70 | CC(C)c1ccc(CCC(=O)N2CCOCC2c2ncon2)cc1 (stereo not given) | -3.2%
71 | CN(C)C(=O)CN1C[C@H]2CC[C@@H](C1)N(C/C=C/c1ccc(F)cc1)C2 | 52.5%
72 | CC(C)Oc1cccc(CN(C)C(=O)Nc2cccn(C)c2=O)c1 | -15%
73 | CC(C)CC(NC(=O)c1ccco1)c1nc2cccnc2n1C (stereo not given) | 48%
74 | Cc1nc(N2CCN(C(=O)c3ccncc3)CC2)c2c(n1)c(C)nn2C | 33.3%
75 | Cc1nc(CN2CCN(C(=O)CCC(=O)c3ccccc3)CC2)no1 | -36.4%
76 | Cc1ccc(C(C(=O)NCc2n[nH]c(N)n2)N(C)C)cc1 (stereo not given) | 19.5%
77 | Cc1ccc(C)c(-c2[nH]c3ccccc3c2C(=O)O)c1 | 13.5%
78 | CCNc1ccnc(NC2CCN(S(C)(=O)=O)CC2)n1 | 72.3%
79 | c1c(CN2CCCCC2)nc2n1CCNC2 | -46.4%
80 | CCCN1CCC(c2nc3ccc(-c4ccccc4)cn3n2)CC1 | 54.8%
81 | Cc1ccc(C(=O)N2CCCC(c3cc(C(F)(F)F)[nH]n3)C2)o1 (stereo not given) | 54.4%

Row | SMILES | INHIBITION
82 | c1cc(CNCC2CNc3ccnn3C2)cc(N2CCCCC2)n1 (stereo not given) | 37%
83 | CN(C)C(=O)[C@H]1C[C@H]2CN(S(=O)(=O)Cc3ccccc3)C[C@@H]1O2 | 19.9%
84 | CN(C)c1ccc(C(=O)Nc2ccn(CC(N)=O)n2)cn1 | -15%
85 | CCc1nc(C2CCCN(C(=O)c3cccc(C(N)=O)c3)C2)no1 (stereo not given) | 19.5%
86 | Cc1c(C(=O)NCC(C)C)nnn1-c1cccc2c1CCN(C(C)C)C2 | 38%
87 | O=C(NCCn1ccnc1)c1ccn(-c2ccccc2F)n1 | 7.27%
88 | Cc1ccc(-n2c(SCC(=O)O)nnc2-c2cccc(C)c2)cc1 | 7.52%
89 | COc1ccc(C(=O)NS(=O)(=O)c2cccc(C#N)c2)cc1 | 15.5%
90 | NC(=O)C1CCCN(C(=O)c2ccn(-c3ccc(F)cc3)n2)C1 (stereo not given) | 0.914%
91 | OC1CN(Cc2cccc(N3CCOCC3)c2)Cc2ccccc21 (stereo not given) | 28.7%
92 | CN(Cc1cnn(C)c1)C(=O)NC1CCCC1 | 8.38%
93 | CCc1nc(CN2CCCN(C(=O)c3ccnc(C)n3)CC2)cs1 | 25.5%
94 | O=C(NCC1CCCO1)c1nc2c(s1)CCCN2Cc1ccccc1 (stereo not given) | -57.7%
95 | Cc1noc(C)c1CNCC1COCc2c(-c3ccoc3)nnn2C1 (stereo not given) | -16.9%
96 | O=C(NCC(O)c1ccccc1)Nc1cccs1 (stereo not given) | -39.3%
97 | COc1ncccc1C(=O)N1CCCC(n2ccnc2C)C1 (stereo not given) | 54.7%
98 | CC(=O)NCC(=O)N1CCc2[nH]c(-c3ccccc3)nc2C1 | 43%
99 | Cc1nn(C)cc1-c1cc(C(F)F)nc2sc(C(N)=O)c(N)c12 | 1.86%
100 | CC(=O)c1ccc(NCc2cc3n(n2)CCCN(S(C)(=O)=O)C3)nc1 | 50.3%
101 | COc1ncccc1CNCc1cnc(N2CCOCC2)nc1 | -65%
102 | CC(C)=CCN1C(=O)[C@@H]2CC[C@H]1CN(c1ncccn1)C2 | 12.7%
103 | CC(NCc1cnc(C2CCC2)s1)c1ccccc1-n1cccn1 (stereo not given) | 11.9%
104 | CC(=O)c1cnc(N(C)Cc2cnc3ccccc3n2)nc1C | 62.7%
105 | COCC(=O)N1CC(c2ccnc(Nc3cc(C(F)(F)F)ccn3)n2)C1 | -12.3%
